Test results reported in PubChem BioAssay (Tox21).
Records with an inconclusive call do not appear. Calls of active or inactive are those of the source. Unless noted, calls follow the shape of the full dose curve.

What was measured:
[1] = Nuclear factor erythroid 2-related factor 2/antioxidant responsive element (Nrf2/ARE) small molecule agonists: qHTS cell viability counter screen in human keratinocytes (AID 1919968; active = well fitted curve in the direction sought with a large enough effect in the repeat runs; an effect the other way counts as inactive or inconclusive; also: nearly all actives have a fitted effect of over 55% in size)
How it was run: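 Stably transfected HaCaT (KeratinoSens), 1,500/well. Test agents in DMSO were applied for 23 h, 37 C/5% CO2. CellTiter-Fluor was incubated 1 h before the fluorescence read.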

[2] = Nuclear factor erythroid 2-related factor 2/antioxidant responsive element (Nrf2/ARE) small molecule agonists: luciferase reporter gene qHTS assay in human keratinocytes (AID 1919969); also: nearly all actives have a fitted effect of over 35% in size
[3] = target: Gonadotropin-releasing hormone receptor (Homo sapiens) (UniProt P30968); assay: Human gonadotropin-releasing hormone receptor (GnRHR) small molecule agonists, calcium flux assay in GnRHR-HEK293 cells (AID 1920063); also: nearly all actives have a fitted effect of over 35% in size
How it was run: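 Stable human GnRHR HEK293 line. 18 h plating, then calcium dye for 1 h at 37 C. Agonist-mode compound addition from DMSO stocks; fluorescence monitored 3 min.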

[4] = target: KiSS-1 receptor (Homo sapiens) (UniProt Q969F8); assay: Human kisspeptin (KISS1R) small molecule agonists, calcium flux assay in KISS1R-HEK293 cells (AID 1920064; active = well fitted curve in the direction sought with a large enough effect in the repeat runs; an effect the other way counts as inactive or inconclusive)
How it was run: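 After overnight (18 h) culture at 37 C/5% CO2, human KISS1R-HEK293 cells received calcium dye for 1 h, then test compound; emission at 540 nm (excitation 480 nm) was tracked for 3 min.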

[5] = G protein-coupled receptor (GPCR) small molecule agonists, calcium flux assay: HEK293 wild type cell line counter screen (AID 1920065)
How it was run: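 Following 18 h incubation at 37 C/5% CO2, plates got calcium dye for 1 h; compounds, ATP or DMSO were then pinned in and fluorescence followed kinetically (480/540 nm).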

[6] = p53 small molecule agonists, cell-based qHTS assay with human liver microsomes (AID 1963577);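 also: p53 response element beta-lactamase reporter cells with liver microsomes plus NADPH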
How it was run: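 Metabolically competent format: test substances, human liver microsomes and NADPH (both 0.5 mg/mL final) incubated with p53RE-bla cells 16 h at 37 C. Beta-lactamase reporter signal then quantified by fluorescence.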

[7] = p53 small molecule agonists, cell-based qHTS assay with rat liver microsomes (AID 1963578)
How it was run: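 Each plate received p53RE-bla cells, then compound, then rat liver microsomes and NADPH (both 0.5 mg/mL final). Plates were held 16 h at 37 C, and beta-lactamase activity was detected with LiveBLAzer over 2 h.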

[8] = p53 small molecule agonists, cell-based qHTS assay with human liver microsomes: qHTS cell viability counter screen (AID 1963579); also: nearly all actives have a fitted effect of over 45% in size
How it was run: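 Tox21 library compounds, delivered from DMSO stocks, were tested on p53RE-bla cells together with 0.5 mg/mL human liver microsomes and 0.5 mg/mL NADPH (final) over 16 h at 37 C; CellTiter-Glo luminescence served as the cytotoxicity measure.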

[9] = p53 small molecule agonists, cell-based qHTS assay with rat liver microsomes: qHTS cell viability counter screen (AID 1963580); also: nearly all actives have a fitted effect of over 45% in size
How it was run: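 After the beta-lactamase ratio was read, CellTiter-Glo was added to the same wells and luminescence measured at 30 min; cells had been treated 16 h at 37 C with compounds, rat liver microsomes and NADPH (0.5 mg/mL final each).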

[10] = p53 small molecule agonists, cell-based qHTS assay: qHTS cell viability counter screen (AID 1963581); also: nearly all actives have a fitted effect of over 45% in size
How it was run: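 qHTS counter screen: 16 h compound exposure at 37 C of p53RE-bla HCT-116 cells (4,000 per well, seeded 5 h prior), cell viability by ATP luminescence.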

[11] = p53 small molecule agonists, cell-based qHTS assay (AID 1963582; active = well fitted activation curve with a large enough effect in the signal ratio in the repeat runs, not every such curve was filed as active; the % refers to the signal ratio)
How it was run: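 Measured: fluorescence from cleaved LiveBLAzer substrate. System: p53RE-bla cells, 16 h compound treatment at 37 C, 2 h substrate step at room temperature.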

[12] = target: 5-hydroxytryptamine receptor 2A (Homo sapiens) (UniProt P28223); assay: 5-hydroxytryptamine receptor 2A (HTR2A) small molecule antagonists, cell-based qHTS assay (AID 1963586); also: nearly all actives have a fitted effect of over 45% in size
How it was run: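 CHO cells stably expressing human HTR2A were plated for 18 h at 37 C, then loaded with calcium dye for 1 h. Compounds were preincubated 5 min at room temperature before DOI (4 nM solution) was added. Kinetic fluorescence was read for 3 min.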

[13] = target: 5-hydroxytryptamine receptor 2A (Homo sapiens) (UniProt P28223); assay: 5-hydroxytryptamine receptor 2A (HTR2A) small molecule agonists, cell-based qHTS assay (AID 1963587); also: nearly all actives have a fitted effect of over 30% in size
How it was run: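 CHO cells stably expressing human HTR2A, plated 18 h, loaded with calcium dye 1 h at 37 C. Agonist mode: compounds added and intracellular calcium fluorescence recorded kinetically for 2 min at 1 sec intervals.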

[14] = target: Muscarinic acetylcholine receptor M1 (Homo sapiens) (UniProt P11229); assay: Cholinergic receptor muscarinic 1 (CHRM1) small molecule antagonists, cell-based qHTS assay (AID 1963588); also: nearly all actives have a fitted effect of over 40% in size
How it was run: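 Compounds were tested at 15 concentrations in three independent runs. Dye-loaded CHRM1-CHO cells were exposed 5 min at room temperature before stimulation by acetylcholine added at 50nM. Intracellular calcium was read kinetically on FDSS for 3 min.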

[15] = cAMP Responsive Elements (CRE) small molecule agonists, cell-based qHTS assay (AID 1963590)
How it was run: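 Test agents in DMSO were incubated 3 h at 37 C/5% CO2 with CRE-bla HEK 293T cells seeded 18 h earlier; LiveBLAzer B/G FRET substrate was added and read after 2 h at room temperature.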

[16] = cAMP Responsive Elements (CRE) small molecule antagonists, cell-based qHTS assay (AID 1963591; active = well fitted inhibition curve with a large enough effect in the signal ratio in the repeat runs, not every such curve was filed as active; the % refers to the signal ratio)
How it was run: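 Reporter line CRE-bla HEK 293T in dialyzed-FBS DMEM; cells preincubated 18 h, treated 3 h with compound plus NKH477 (0.25 uM final); LiveBLAzer FRET, 2 h RT.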

[17] = target: Beta-2 adrenergic receptor (Homo sapiens) (UniProt P07550); assay: Adrenergic beta2 receptor (ADRB2) small molecule antagonists, cell-based qHTS assay (AID 1963592); also: series mostly up to about 92 µM; nearly all actives have a fitted effect of over 50% in size
How it was run: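 Assay format: CHO-ADRB2 cells, 18-20hr seeding at 37C/5% CO2, then compound plus 1nM isoproterenol agonist mix for 0.5hr RT. Homogeneous time-resolved fluorescence cAMP detection after 1hr, expressed as 665/615 nm ratio.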

[18] = target: D(2) dopamine receptor (Homo sapiens) (UniProt P14416); assay: Dopamine D2 receptor (DRD2) small molecule agonists, cell-based qHTS assay (AID 1963594); also: nearly all actives have a fitted effect of over 35% in size
How it was run: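 HEK293 cells stably expressing human DRD2, pre-treated with PDE inhibitor Ro20-1724 (0.1 mM final) and compound 10 min at room temperature, then stimulated with NKH477 (200nM […]) for 30 min. cAMP read by HTRF (665/620 nm).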

[19] = target: D(2) dopamine receptor (Homo sapiens) (UniProt P14416); assay: Dopamine D2 receptor (DRD2) small molecule antagonists, cell-based qHTS assay (AID 1963595; active = well fitted inhibition curve with a large enough effect in the signal ratio in the repeat runs, with a control signal flat; the % refers to the signal ratio)
How it was run: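 HTRF cAMP read-out at 665 and 620 nm emission (340 nm excitation). Antagonist mode: compounds were tested against 12 nM quinpirole in DRD2-HEK293 cells, with 200 nM NKH477 raising cAMP and 0.1 mM Ro20-1724 blocking its breakdown.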

[20] = target: Beta-2 adrenergic receptor (Homo sapiens) (UniProt P07550); assay: Adrenergic beta2 receptor (ADRB2) small molecule agonists, cell-based qHTS assay (AID 1963593);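 also: CHO cells stably overexpressing human ADRB2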
How it was run: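 CHO cells stably over-expressing ADRB2 were plated overnight at 37C, then dosed with compounds plus a stimulation mix containing 100uM IBMX and 25uM Ro-20-1724 for 0.5hr at room temperature. cAMP was measured by HTRF competition, 1hr.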

Measured: Potency

KiSS-1 receptor (Homo sapiens), sequence (Q969F8 whole entry, looked up): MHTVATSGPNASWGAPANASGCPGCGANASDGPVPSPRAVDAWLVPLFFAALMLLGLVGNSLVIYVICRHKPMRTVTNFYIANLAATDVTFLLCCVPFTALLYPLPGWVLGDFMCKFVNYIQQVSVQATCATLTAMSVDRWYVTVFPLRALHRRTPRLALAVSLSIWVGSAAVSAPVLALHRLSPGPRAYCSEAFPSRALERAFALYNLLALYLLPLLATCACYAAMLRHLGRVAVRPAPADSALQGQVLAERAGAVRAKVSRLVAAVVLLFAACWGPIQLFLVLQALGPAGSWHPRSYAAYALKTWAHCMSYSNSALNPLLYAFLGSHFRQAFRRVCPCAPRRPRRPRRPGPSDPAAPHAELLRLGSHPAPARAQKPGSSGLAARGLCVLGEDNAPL
Beta-2 adrenergic receptor (Homo sapiens), sequence (P07550 whole entry, looked up): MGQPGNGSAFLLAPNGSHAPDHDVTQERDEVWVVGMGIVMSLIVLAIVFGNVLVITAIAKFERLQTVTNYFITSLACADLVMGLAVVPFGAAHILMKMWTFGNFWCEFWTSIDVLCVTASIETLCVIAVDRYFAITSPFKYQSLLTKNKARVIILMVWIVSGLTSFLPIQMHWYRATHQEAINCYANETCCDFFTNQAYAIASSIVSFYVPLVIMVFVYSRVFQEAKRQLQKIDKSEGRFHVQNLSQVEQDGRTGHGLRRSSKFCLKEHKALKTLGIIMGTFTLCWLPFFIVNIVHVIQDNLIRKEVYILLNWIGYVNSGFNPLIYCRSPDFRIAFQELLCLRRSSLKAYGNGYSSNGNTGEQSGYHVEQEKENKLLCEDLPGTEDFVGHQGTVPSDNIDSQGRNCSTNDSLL
D(2) dopamine receptor (Homo sapiens), sequence (P14416 whole entry, looked up): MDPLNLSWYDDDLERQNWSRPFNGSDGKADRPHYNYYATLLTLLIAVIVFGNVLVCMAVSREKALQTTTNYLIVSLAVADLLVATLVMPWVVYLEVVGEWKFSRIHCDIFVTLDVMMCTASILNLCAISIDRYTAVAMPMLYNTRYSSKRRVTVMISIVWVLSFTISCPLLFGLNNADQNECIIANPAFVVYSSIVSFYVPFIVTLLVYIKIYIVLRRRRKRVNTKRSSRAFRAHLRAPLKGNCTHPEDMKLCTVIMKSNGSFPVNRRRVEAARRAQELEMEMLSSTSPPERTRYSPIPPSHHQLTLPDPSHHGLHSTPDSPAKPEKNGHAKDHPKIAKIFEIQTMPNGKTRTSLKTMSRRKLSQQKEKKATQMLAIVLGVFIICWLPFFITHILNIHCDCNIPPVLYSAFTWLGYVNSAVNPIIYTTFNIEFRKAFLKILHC
Muscarinic acetylcholine receptor M1 (Homo sapiens), sequence (P11229 whole entry, looked up): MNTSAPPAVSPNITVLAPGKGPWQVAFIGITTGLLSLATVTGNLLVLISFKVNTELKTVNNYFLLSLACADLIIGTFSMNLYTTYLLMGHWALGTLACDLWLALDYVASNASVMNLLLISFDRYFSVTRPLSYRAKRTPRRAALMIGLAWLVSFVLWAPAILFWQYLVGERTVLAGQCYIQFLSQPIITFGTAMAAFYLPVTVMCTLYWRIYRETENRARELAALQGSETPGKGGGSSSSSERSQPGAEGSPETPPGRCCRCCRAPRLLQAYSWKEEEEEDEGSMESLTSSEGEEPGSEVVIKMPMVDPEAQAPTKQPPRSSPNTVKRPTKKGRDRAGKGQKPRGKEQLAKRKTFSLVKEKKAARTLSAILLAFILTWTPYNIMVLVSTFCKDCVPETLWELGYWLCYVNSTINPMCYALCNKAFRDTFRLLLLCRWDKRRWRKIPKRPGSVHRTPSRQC
5-hydroxytryptamine receptor 2A (Homo sapiens), sequence (P28223 whole entry, looked up): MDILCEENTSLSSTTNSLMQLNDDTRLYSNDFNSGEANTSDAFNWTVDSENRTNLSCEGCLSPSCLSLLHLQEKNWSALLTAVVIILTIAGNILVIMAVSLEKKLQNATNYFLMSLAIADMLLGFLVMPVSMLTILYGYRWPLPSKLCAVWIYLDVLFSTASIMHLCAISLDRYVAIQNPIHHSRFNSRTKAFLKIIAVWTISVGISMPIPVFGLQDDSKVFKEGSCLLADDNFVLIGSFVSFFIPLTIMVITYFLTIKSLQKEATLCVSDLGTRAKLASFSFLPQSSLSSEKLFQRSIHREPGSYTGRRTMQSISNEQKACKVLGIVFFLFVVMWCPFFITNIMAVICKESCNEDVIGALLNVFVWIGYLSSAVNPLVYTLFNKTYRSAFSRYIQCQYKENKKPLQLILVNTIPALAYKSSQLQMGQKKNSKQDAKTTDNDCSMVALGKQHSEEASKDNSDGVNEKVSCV
Gonadotropin-releasing hormone receptor (Homo sapiens), sequence (P30968 whole entry, looked up): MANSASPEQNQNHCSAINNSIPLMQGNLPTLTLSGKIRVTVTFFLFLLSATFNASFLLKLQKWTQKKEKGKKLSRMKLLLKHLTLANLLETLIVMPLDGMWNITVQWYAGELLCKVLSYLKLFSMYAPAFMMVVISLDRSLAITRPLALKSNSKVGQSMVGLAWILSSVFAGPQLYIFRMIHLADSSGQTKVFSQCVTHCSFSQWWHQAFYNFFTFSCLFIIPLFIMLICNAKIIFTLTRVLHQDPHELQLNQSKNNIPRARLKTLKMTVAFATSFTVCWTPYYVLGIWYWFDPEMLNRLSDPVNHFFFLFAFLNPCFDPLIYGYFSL

N[C@@H](Cc1cc(I)c(Oc2cc(I)c(O)c(I)c2)c(I)c1)C(=O)O
inactive: [1] | [2] | [3] | [4] | [5] | [6] | [7] | [8] | [9] | [10] | [11] | [12] | [13] | [14] | [15] | [16] | [17] | [18] | [19]

CCC(C)(O)CCCC(C)C (stereo not given)
inactive: [1] | [2] | [3] | [4] | [5] | [6] | [7] | [8] | [9] | [10] | [11] | [13] | [14] | [15] | [16] | [17] | [20] | [18] | [19]

CN(C)C
inactive: [1] | [2] | [3] | [4] | [5] | [6] | [7] | [8] | [9] | [10] | [11] | [12] | [13] | [15] | [17] | [20] | [18] | [19]

NCCOCCO
inactive: [1] | [2] | [3] | [4] | [5] | [6] | [7] | [8] | [9] | [10] | [11] | [12] | [13] | [14] | [17] | [20] | [18] | [19]

COc1cc(C=O)ccc1O
inactive: [1] | [2] | [3] | [4] | [5] | [6] | [7] | [8] | [9] | [10] | [11] | [12] | [13] | [15] | [16] | [17] | [20] | [18]

O=C(O)C1=NN(c2ccc(S(=O)(=O)O)cc2)C(=O)C1
inactive: [1] | [2] | [3] | [4] | [5] | [6] | [7] | [8] | [9] | [10] | [11] | [12] | [14] | [15] | [16] | [17] | [20] | [18] | [19]

O=C1CCCCCCCCCCC1
inactive: [1] | [2] | [3] | [4] | [5] | [6] | [7] | [8] | [9] | [10] | [11] | [12] | [13] | [15] | [16] | [17] | [20] | [18] | [19]

CCCCCCCC=O
inactive: [1] | [2] | [3] | [4] | [5] | [6] | [7] | [8] | [9] | [10] | [11] | [12] | [13] | [14] | [15] | [16] | [17] | [20] | [18] | [19]
